The source of these data is PubChem BioAssay (NCI).

About 79,000 compounds went through this panel and 15% of them were active in at least one assay; those are over-represented in the sample as a whole. Unmarked numbers belong to inactive results. Active and inactive are the calls of the source. Rule as the data show it: active = growth inhibition above about 70%; inactive = the rest.

Assay [1] in a line: NCI Yeast Anticancer Drug Screen. Data for the rad50 strain (AID 155).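 Also: 0% = growth of vehicle-only cultures of the same strain.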 Conditions: S. cerevisiae rad50 strain growth inhibition; at 50.0 µM; stronger effect = higher value. In short, it runs like this:
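Yeast carrying a defined DNA repair defect were exposed to test compounds, and growth was compared with vehicle-treated controls to give percent inhibition.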

A short description of assay [2]: NCI Yeast Anticancer Drug Screen. Data for the mec2-1 strain (AID 157). The settings on record: S. cerevisiae mec2-1 strain, at 50.0 µM, stronger effect = higher value. The gist of the method: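 Growth inhibition is read against vehicle-treated controls after compound exposure of the mec2-1 yeast strain, which is defective in DNA damage repair or cell cycle control.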
Assay [3] in a line: NCI Yeast Anticancer Drug Screen. Data for the sgs1 mgt1 strain (AID 161).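 Also: 0% = growth of cultures given vehicle only.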 Conditions: S. cerevisiae sgs1 mgt1 strain, at 50.0 µM, stronger effect = higher value. The gist of the method: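 Growth of a repair-deficient yeast mutant was monitored after compound treatment and expressed as inhibition relative to vehicle-treated cultures.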
Assay [4] can be described thus: NCI Yeast Anticancer Drug Screen. Data for the cln2 rad14 strain (AID 165).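 Also: 0% = growth equal to vehicle treated cultures.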 Conditions: S. cerevisiae cln2 rad14 strain, at 50.0 µM, stronger effect = higher value. In short, it runs like this:
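Growth inhibition, relative to vehicle-treated controls, is the read-out. The test organism is a yeast strain with defined genetic alterations, cln2 rad14.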

A short description of assay [5]: NCI Yeast Anticancer Drug Screen. Data for the bub3 strain (AID 167). Conditions: S. cerevisiae bub3 mutant strain, at 50.0 µM, stronger effect = higher value. The gist of the method: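 Compounds were applied to a genetically altered yeast strain carrying a cell-cycle control defect. Growth inhibition was scored against vehicle-treated controls.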
Assay [6] in a line: NCI Yeast Anticancer Drug Screen. Data for the mlh1 rad18 strain (AID 175). Conditions: S. cerevisiae mlh1 rad18 strain growth inhibition; at 50.0 µM; stronger effect = higher value. The gist of the method: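 Cells of a genetically altered yeast strain, deficient in DNA damage repair, were treated with compound. Their growth was then compared with that of vehicle-treated cultures to give inhibition.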

As for `C=CCOC(=O)CC(O)(CC(=O)OCC=C)C(=O)OCC=C`, the growth inhibition was -3.4% in assay [1]; -17.9% in assay [2]; -11.8% in assay [3]; -35.5% in assay [4]; -6.4% in assay [5]; -12.2% in assay [6].

On to `O=C(O)c1cnc2c(ccc3[nH]cccc32)c1=O`, for which the growth inhibition in assay [1] is -7.3%; in assay [2] it was -33.8%; in assay [3] it was -9%; in assay [4], 15.6%; in assay [5] it was 19.6%; in assay [6], -2.8%.

As to `COc1cccc2c1CCC(=O)C2`, the growth inhibition was -31.7% in assay [1]; -44.8% in assay [2]; -35.1% in assay [3]; 8% in assay [4]; -44.8% in assay [5]; -18.3% in assay [6].

Turning to `ONc1cnc2ccccc2n1`, the growth inhibition was -34.9% in assay [1]; -30.4% in assay [2]; -3.5% in assay [3]; -49.2% in assay [4]; -4.8% in assay [5]; 0.4% in assay [6].

As to `Cc1csc(NNC(N)=O)n1`, the growth inhibition in assay [1] is 1.65%; in assay [2], -8.05%; in assay [3], -63.5%; in assay [4], -14%; in assay [5] it was -42.9%; in assay [6], -27.4%.

As to `O=C(O)CCCN1CCCCC1`, the growth inhibition is -22.1% in assay [1]; -32.4% in assay [2]; -30.2% in assay [3]; -4.7% in assay [4]; -63.9% in assay [5]; 8.8% in assay [6].

Take `O=C(N/N=C/c1ccccc1[O-])c1ccccc1O.O=C(N/N=C/c1ccccc1[O-])c1ccccc1O.[Fe+2]`: the growth inhibition in assay [1] is 6.45%; in assay [2] it was -10.1%; in assay [3], -1.5%; in assay [4] it was 19.3%; in assay [5], -19.6%; in assay [6] it was 9.5%.

Consider `CC(=O)O[C@H]1CC[C@@]2(C)C(=CC[C@H]3[C@@H]4CC[C@H](c5cc(C(F)(F)F)n(C(C)=O)n5)[C@@]4(C)CC[C@@H]32)C1`, for which the growth inhibition is 11.3% in assay [1]; -6.7% in assay [2]; -40.6% in assay [3]; 2.55% in assay [4]; -19.6% in assay [5]; 12.4% in assay [6].

With `COC(=O)c1cc(OC)c2cccnc2c1Nc1ccccc1`, the growth inhibition in assay [1] is -7.75%; in assay [2], 12.2%; in assay [3] it was 9.25%; in assay [4] it was 0.6%; in assay [5] it was 11.1%; in assay [6] it was -6.8%.

`OC1CC2C=CC1CC2` (stereo not drawn): the growth inhibition in assay [1] is 14.9%; in assay [2] it was 10.3%; in assay [3], 2.4%; in assay [4], 13.2%; in assay [5], 25.1%; in assay [6], 14.4%.

As for `O=[N+]([O-])c1cc([N+](=O)[O-])c2ccccc2c1NS(=O)(=O)c1ccc(Br)cc1`, the growth inhibition in assay [1] was 7.35%; in assay [2], 18.9%; in assay [3], 36.4%; in assay [4], 0.7%; in assay [5], 36%; in assay [6], 70.5% (active).

For the molecule `C[C@@]12CCC(=O)C=C1CC[C@H]1C2C(=O)C[C@]2(C)C1CC[C@@]2(O)C(=O)COC(=O)CCC(=O)O` (stereo partly drawn), the growth inhibition is 0.1% in assay [1]; 10.3% in assay [2]; -19.8% in assay [3]; 4.45% in assay [4]; 6.95% in assay [5]; 0.25% in assay [6].

Regarding `COC(=O)c1nn(-c2ccccc2)c2nc3ccccc3c-2c1C(=O)OC`, the growth inhibition in assay [1] is 39.8%; in assay [2] it was 17%; in assay [3], 31%; in assay [4], 18.5%; in assay [5] it was 20.9%; in assay [6] it was 36.5%.

With `Cc1ccccc1NC(=O)NC(Oc1ccccc1)(C(F)(F)F)C(F)(F)F`, the growth inhibition is -6.95% in assay [1]; -21.8% in assay [2]; -50.9% in assay [3]; 15.6% in assay [4]; -32.8% in assay [5]; -29.1% in assay [6].

As to `N#CCCC(=O)c1ccccc1`, the growth inhibition in assay [1] is -1.5%; in assay [2], -19.1%; in assay [3] it was -1.15%; in assay [4] it was -2.65%; in assay [5] it was 5.15%; in assay [6] it was 16.9%.

As to `CCSc1[nH]c2nc[nH]c(=O)c2c1C#N`, the growth inhibition in assay [1] was -8.1%; in assay [2] it was 21.2%; in assay [3] it was -32.5%; in assay [4], -17.8%; in assay [5], 0.45%; in assay [6], -8.4%.

For `c1ccc(C2=NOCC3(c4ccccc4)OC23)cc1` (stereo not drawn), the growth inhibition is 7.85% in assay [1]; 11.8% in assay [2]; 20.7% in assay [3]; -14.8% in assay [4]; 14.2% in assay [5]; 11.3% in assay [6].

`O=[N+]([O-])c1ccc(N/N=C2\C=C(c3ccccc3)C(c3ccccc3)C2)c([N+](=O)[O-])c1` (stereo not drawn): the growth inhibition was -36.3% in assay [1]; 8.95% in assay [2]; -9.25% in assay [3]; 23.1% in assay [4]; 96.8% (active) in assay [5]; -14.2% in assay [6].

`CCOC(CO)OCC`: the growth inhibition in assay [1] is 28.9%; in assay [2], -0.25%; in assay [3], -3.4%; in assay [4], 8.95%; in assay [5] it was 13.6%; in assay [6], -8%.

Turning to `c1ccc2c(c1)OP1(=NP3(=NP4(=NP5(=N1)Oc1ccccc1-c1ccccc1O5)Oc1ccccc1-c1ccccc1O4)Oc1ccccc1-c1ccccc1O3)Oc1ccccc1-2`, the growth inhibition in assay [1] was 7.8%; in assay [2], 6.3%; in assay [3], -30.5%; in assay [4] it was -4.1%; in assay [5], -1.1%; in assay [6] it was 17.2%.

As for `CCCSc1ccc([N+](=O)[O-])cc1[N+](=O)[O-]`, the growth inhibition in assay [1] was 31.8%; in assay [2], -5.6%; in assay [3], 25.2%; in assay [4], 1%; in assay [5] it was -5.35%; in assay [6], 32.8%.

Regarding `CCCCSc1nc2c([nH]1)c(=O)n(C)c(=O)n2C`, the growth inhibition in assay [1] is -0.75%; in assay [2] it was 2.8%; in assay [3], 4.3%; in assay [4], -34.5%; in assay [5], 22.9%; in assay [6] it was 1.5%.

On to `CNC(=O)OCC#CCOC(=O)NC`, for which the growth inhibition in assay [1] is -17.5%; in assay [2], -9.9%; in assay [3], -23.2%; in assay [4], -4.85%; in assay [5] it was -10.5%; in assay [6], -25.1%.

As to `Nc1ccc(-c2ccccc2)cc1[N+](=O)[O-]`, the growth inhibition was 33.2% in assay [1]; -8.85% in assay [2]; 16.1% in assay [3]; -23.2% in assay [4]; 21.1% in assay [5]; 8.8% in assay [6].

For the molecule `N#Cc1cc2c(cc1C#N)/C(=N\c1cccc(N)n1)N=C2Nc1cccc(N)n1`, the growth inhibition in assay [1] is 6.1%; in assay [2], 19.1%; in assay [3] it was 0.2%; in assay [4] it was 1.25%; in assay [5] it was 5.8%; in assay [6], 22%.

Take `O=C(Nc1ccc(Br)cc1)OCC1CC2C=CC1C2` (stereo not drawn): the growth inhibition in assay [1] is 43.5%; in assay [2] it was 70.8% (active); in assay [3], 79.9% (active); in assay [4] it was 42%; in assay [5], 33.9%; in assay [6], 47.4%.

On to `C(/C=C/C=C/Nc1ccc(N=Nc2ccccc2)cc1)=Nc1ccc(N=Nc2ccccc2)cc1`, for which the growth inhibition in assay [1] was -32.8%; in assay [2] it was -38%; in assay [3], -26.3%; in assay [4] it was -1.65%; in assay [5], -25.8%; in assay [6], -30%.

As to `CCOC(=O)c1c(O)csc1C`, the growth inhibition in assay [1] is -7.75%; in assay [2], -6.35%; in assay [3] it was -7.45%; in assay [4], -14.2%; in assay [5] it was -6.05%; in assay [6], -8.15%.

On to `CCC1(N=[N+]=[N-])C(=O)c2ccccc2N(c2ccccc2)C1=O` (stereo not drawn), for which the growth inhibition is -13.3% in assay [1]; -13% in assay [2]; -18.9% in assay [3]; 2.75% in assay [4]; -0.95% in assay [5]; -19.4% in assay [6].

For `CC(=O)NCCNC(=O)c1ccc(C)c(OCc2ccccc2)c1[N+](=O)[O-]`, the growth inhibition in assay [1] is 7%; in assay [2] it was 11.7%; in assay [3], -1%; in assay [4], -26.2%; in assay [5] it was -1.6%; in assay [6], 4.45%.

Consider `COC(=O)C1=CO[C@@H](O)[C@@H]2C(C)OC(=O)C[C@H]12` (stereo partly drawn), for which the growth inhibition was -8.5% in assay [1]; -28.3% in assay [2]; -6.9% in assay [3]; 3.2% in assay [4]; -10.8% in assay [5]; -15.2% in assay [6].

Turning to `Cc1ccc(NC(=O)OCC(COc2ccc(Cl)cc2Cl)OC(=O)Nc2ccc(C)cc2)cc1` (stereo not drawn), the growth inhibition in assay [1] was -27.8%; in assay [2], -24.9%; in assay [3] it was -0.55%; in assay [4], 16.1%; in assay [5], 11.2%; in assay [6], 9.05%.

Turning to `N#Cc1cc2c(n(C3OC(CO)C(O)C(O)C3O)c1=S)CCCCC2` (stereo not drawn), the growth inhibition in assay [1] was -3.95%; in assay [2] it was -16%; in assay [3], -3.75%; in assay [4], -0.75%; in assay [5] it was 5.65%; in assay [6], 24.1%.

With `CS(=O)(=O)N/N=C/C1C=CC=CC1` (stereo not drawn), the growth inhibition in assay [1] is -6.9%; in assay [2] it was 0.7%; in assay [3], -6.25%; in assay [4], -24.4%; in assay [5], -12.2%; in assay [6], -26.6%.

For `CC(C)c1nc(N)nc(N)n1`, the growth inhibition in assay [1] is 4.8%; in assay [2] it was -23.8%; in assay [3] it was 5.8%; in assay [4], 12.8%; in assay [5] it was 1%; in assay [6], -16.8%.

`c1ccc(-c2cc(-c3ccccc3)nc(-c3ccccc3)c2)cc1`: the growth inhibition in assay [1] was -7.2%; in assay [2] it was -4.05%; in assay [3], 10.1%; in assay [4], -33%; in assay [5], 9.65%; in assay [6], 1.6%.

As to `NC1=NCC(c2ccccn2)C1c1ccc(F)cc1` (stereo not drawn), the growth inhibition in assay [1] was -11.9%; in assay [2], -34.9%; in assay [3] it was 1.1%; in assay [4], 7.75%; in assay [5] it was -18.7%; in assay [6] it was -14%.

On to `O=C(O)c1n[nH]c2ccccc12`, for which the growth inhibition in assay [1] is 8.5%; in assay [2] it was -14.1%; in assay [3] it was 3.75%; in assay [4] it was 5.6%; in assay [5] it was -5.7%; in assay [6] it was -9.85%.
